Several values for one entry are separate records, joined by “and”; a condition that tells them apart may be missing. Equal values may be shown once. Inconclusive results are not listed. Where a call stands in place of a potency, no number is given. Some structures have more than one record in an assay (separate samples or runs), and their calls can disagree. Activity calls are given as the source filed them. Calls come from the whole dose curve; as a rule, active = well fitted cell-killing curve with a large enough effect in the repeat runs; inconclusive = weak or mixed curves; inactive = flat fitted curve, though single readings scatter.
Assay: qHTS RealTime-Glo MT Cell Viability Assay in HepG2 cells - 16 hour (AID 1224885); note: nearly all actives have a fitted effect of over 50% in size
Conditions: RealTime-Glo luminescence; series mostly up to 76.8 µM
Excerpt: U.S. Tox21 Program National Center for Advancing Translational Sciences [NCATS] NIH Chemical Genomics Center [NCGC] U.S. Environmental Protection Agency [EPA] National Institutes of Environmental Health Sciences [NIEHS] National Toxicology Program [NTP] U.S. Food and Drug Administration [FDA] Tox21 Assay Overview: Measure of cell viability is critical in the cell-base assay. Analysis of cell viability is necessary for the characterization of cell responses to cytotoxic drugs and environmental stress. A RealTime-Glo MT Cell Viability Assay to monitor cell viability in real time of continues cell culture during 40 hours of compound treatment was used to screen Tox21 10K library compounds in HepG2 cells. The RealTime-Glo MT Cell Viability Assay is a nonlytic, homogeneous, bioluminescent method to measure cell viability in real time using a simple, plate-based method. The assay involves adding NanoLuc luciferase and a cell-permeant prosubstrate to cells in culture. Viable cells reduce the proprietary prosubstrate to generate a substrate for NanoLuc luciferase. This substrate diffuses from cells into the surrounding culture medium, where it is rapidly used by the NanoLuc Enzyme to produce a luminescent signal. The signal correlates with the number of viable cells, making the assay well suited for cytotoxicity studies.
Tox21 Assay Protocol Summary: The mixture of HepG2 cell suspension and reagents were dispensed at 600cells/6 ul/well in 1536-well tissue culture treated black solid bottom plates using a Multidrop dispenser. After the assay plates were incubated at a 37 C/5% CO2 incubator for 5 hours, 23 nL of compounds dissolved in DMSO, positive and negative controls was transferred to the assay plate by a pintool work station. The plates were incubated at 37 C for 40 hours. The luminescence intensity were measured at 0h, 8h, 16h, 24h, 32h and 40h time points using ViewLux plate reader during compound treatment.
Potency is the fitted concentration of half-maximal effect.

Compound | Potency
C=CC(=O)OCCCCCCCC | inactive
NCCCCCC(=O)O | inactive
NC(N)=NC(=O)Cc1c(Cl)cccc1Cl | inactive
CC(=O)C1=C(C)[C@@H]2C[C@@]3(C1)[C@H](C)CC[C@H]3C2(C)C | inactive
Cc1scc2c1N(C(=O)CN1CCN(C)CC1)c1ccccc1NC2=O | inactive
Cc1cccc2n[nH]nc12 | inactive
CCc1ccc(C(c2ccc(CC)cc2)C(Cl)Cl)cc1 | inactive
CC(C)CCCCCCc1ccc(O)cc1 | inactive
CCOc1ccc2c(c1)C(C)=CC(C)(C)N2 | inactive
CC(=O)N[C@@H](CS)C(=O)O | inactive
Nc1ccc(O)cc1 | 57.1 µM (active) and inactive
CC(C)(C)NCC(O)c1cc(O)cc(O)c1 (stereo not given) | inactive
CC(=O)CC(=O)Nc1ccc2[nH]c(=O)[nH]c2c1 | inactive
COc1cc(C(=S)N2CCOCC2)ccc1O | inactive
CC1=CC(=O)c2ccccc2C1=O | 43.6 µM (active)
CCN(CC)CCOc1ccc(/C(=C(\Cl)c2ccccc2)c2ccccc2)cc1 | 31.6 µM (active) and 23.9 µM (active)
CO[Si](OC)(OC)c1ccccc1 | inactive
O=C(O)CCc1ccccc1 | inactive
O=C(Cl)c1cccc(C(=O)Cl)c1 | inactive
[Cl][In]([Cl])[Cl] | inactive

Compound | Potency
CCCOC(=O)c1cc(O)c(O)c(O)c1 | inactive
Nc1cc(S(=O)(=O)O)cc2cc(S(=O)(=O)O)cc(O)c12 | inactive
CC(COc1ccccc1)N(CCCl)Cc1ccccc1 (stereo not given) | inactive
Cc1cccc([N+](=O)[O-])c1C(=O)O | inactive
O=C1Nc2ccccc2C1(c1ccc(O)cc1)c1ccc(O)cc1 | inactive
OCC(CO)N[C@H]1C[C@](O)(CO)[C@@H](O)[C@H](O)[C@H]1O | inactive
CCn1cc(C(=O)O)c(=O)c2cc(F)c(N3CCNC(C)C3)c(F)c21 (stereo not given) | inactive
O=C(O)c1cc(Cl)cc(Cl)c1 | inactive
C[N+]1([O-])CCOCC1 | inactive
O=C(O)c1cn(-c2ccc(F)cc2)c2cc(N3CCNCC3)c(F)cc2c1=O | inactive
C=C(C)C1CC=C(C)C(OC(C)=O)C1 (stereo not given) | inactive
Cc1occc(=O)c1OC(=O)C(C)C | inactive
CC(C)(C)c1cc(C(C)(C)C)c(O)c(C(C)(C)C)c1 | inactive
C=C(C)C(=O)O | inactive
Nc1ccc2cc3ccccc3cc2c1 | inactive
CC(C)(C)NC(=O)[C@@H]1CN(Cc2cccnc2)CCN1C[C@@H](O)C[C@@H](Cc1ccccc1)C(=O)N[C@H]1c2ccccc2C[C@H]1O | inactive
NC12CC3CC(CC(C3)C1)C2 | inactive
CC(C)(C)c1ccccc1 | inactive
CC(=O)OCCOCCOCCOC(C)=O | inactive
c1ccc2c(c1)CCCC2C1=NCCN1 (stereo not given) | inactive

Source: PubChem BioAssay (Tox21)
